Source: PubChem
TSHR ag: agonists of human thyroid stimulating hormone receptor | P16473 | HEK293-CNG-TSHR cells (CNG channel as cAMP sensor), membrane potential dye, cAMP | Potency, µM (top dose mostly 57.1 µM), most hits filed as activators | 0.48% of 73,000 active | AID 926; active means well fitted activation curve with a large enough effect in the main read-out, with a control signal flat, not every such curve was filed as active; inconclusive means small, poorly fitted or top-dose-only effect, or a change in a side signal; inactive means no such curve, though single readings can be large or run the other way; reference of the percent scale not stated here;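 further: the control signal comes from parental cells without the receptor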
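HEK 293 cells stably expressing TSHR and a cAMP-gated CNG channel; parental CNG-only cells as counterscreen. Cells preloaded 60 min with membrane potential dye plus 100 uM RO 20-1724, then compound 30 min; fluorescence read at 590 nm.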
GBA activity: human lysosomal glucosylceramidase modulation. P04062. purified enzyme, resorufin glucoside fluorescence (screen aimed at inhibitors), 20 min. Potency, µM. 1.1% of 48,000 active. AID 360; in the data active means potency below about 15 µM; inconclusive means mostly about 16 µM to 33 µM;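 further: the screen sought inhibitors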
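Compounds titrated against 0.2 nM normal enzyme, 30 uM resorufin beta-D-glucopyranoside substrate, citrate/phosphate buffer with taurocholate and tween-20, pH 5.9. Reaction ran 20 min at room temperature; fluorescence (Ex 548/Em 600) gave AC50.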
PK Bst: modulators of Bacillus stearothermophilus pyruvate kinase | AID 361 | 1.2% of 51,000 active | purified pyruvate kinase, luminescence ATP production; ribose 5-phosphate activator present at AC10 | Potency, µM; in the data active means potency below about 11 µM; inconclusive means mostly about 12 µM to 25 µM;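 the screen sought inhibitors and activators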
Ub-GFP proteasome: ubiquitin-GFP accumulation via proteasome inhibition; Ubiquitin-GFP reporter cells, proteasome inhibition, GFP fluorescence; response scale: untreated = 0%, 10 µM MG-132 = 100%; Potency, µM (series often up to 45.9 µM), usual class: activators; 67,000 tested, under 10 active; active means well fitted activation curve with a large enough effect, not every such curve was filed as active; inconclusive means small, poorly fitted or top-dose-only effect, or another doubt; inactive means no such curve, though single readings can be large or run the other way
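GFP accumulation read-out: laser plate cytometry counting ubiquitin(G76V)-GFP-expressing U2OS cells after 4 hr compound exposure at 37 °C. Titrations spanned 46 uM to 2.9 nM; 0% = basal, 100% = 10 uM MG-132; concentration-response curves fitted.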
USP2a inh: blocks human ubiquitin-specific protease USP2a; O75604; USP2a enzymatic assay, qHTS inhibition; Potency, µM (highest dose often 38.3 µM), usual class: inhibitors; 0.1% of 60,000 active; further: nearly all actives have a fitted effect of over 60% in size
Target sequence (O75604 whole entry, looked up): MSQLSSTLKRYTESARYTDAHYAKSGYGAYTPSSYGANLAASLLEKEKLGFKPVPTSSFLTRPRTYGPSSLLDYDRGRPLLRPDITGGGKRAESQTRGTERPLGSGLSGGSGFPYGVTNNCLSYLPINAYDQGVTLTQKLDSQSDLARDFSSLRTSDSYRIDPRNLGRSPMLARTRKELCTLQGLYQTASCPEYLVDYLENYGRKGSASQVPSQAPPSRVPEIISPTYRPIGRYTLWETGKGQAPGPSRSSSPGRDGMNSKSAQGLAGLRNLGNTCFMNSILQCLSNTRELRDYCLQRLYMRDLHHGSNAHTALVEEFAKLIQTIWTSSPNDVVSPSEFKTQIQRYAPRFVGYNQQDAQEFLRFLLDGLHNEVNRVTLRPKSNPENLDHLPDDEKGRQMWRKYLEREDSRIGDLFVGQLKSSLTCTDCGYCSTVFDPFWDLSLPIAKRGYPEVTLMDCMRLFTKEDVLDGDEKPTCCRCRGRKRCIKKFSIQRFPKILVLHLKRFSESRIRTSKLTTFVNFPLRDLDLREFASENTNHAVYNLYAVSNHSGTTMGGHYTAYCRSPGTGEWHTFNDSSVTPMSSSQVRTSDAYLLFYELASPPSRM
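USP2 core (20nM final) preincubated 30 min RT with compound, then Ub-PLA2 20nM and NBD C6-HPC 20uM final added; buffer 20mM Tris-HCl pH 8.0, 2mM CaCl2. Fluorescence Ex 460/Em 535 read at 0 and 2.5 h; normalized to NEM.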
HEK293 cAMP cs: counter-screen for TSHR agonists: cAMP increase in parental HEK293 | Potency, µM (titrated, usually from 57.1 µM), actives largely listed as activators | 2.5% of 73,000 active | parental HEK293 CNG cAMP sensor, membrane potential fluorescence; further: nearly all actives have a fitted effect of over 55% in size
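Parental HEK 293 cells stably expressing a modified CNG channel (no TSHR) report cAMP rise as membrane depolarization. Membrane potential dye with 100 uM RO 20-1724 was loaded for 60 min at room temperature, then compound added for 30 min; fluorescence read at 590 nm.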
A number is an active result; 0 = inactive; ? = inconclusive; - = not tested or not shown; [ ] = another dose, or the depositor's remark. Sampled rows, rich in hits. Any-hit rate of the full collection: about 4.1%. Unless noted, the call rests on the fitted dose curve; in most records, active means well fitted curve in the direction sought with a large enough effect; inconclusive means small, poorly fitted or top-dose-only effect, or another doubt; inactive means no such curve, though single readings can be large; an effect the other way counts as inactive or inconclusive.

SMILES	TSHR ag	GBA activity	PK Bst	Ub-GFP proteasome	USP2a inh	HEK293 cAMP cs
CCCOc1ccc(C(=O)C(c2ccccc2)N2CCOCC2)cc1 (centres undefined)	?	0	0	0	0	25.1µM
CC1CCN(C(=O)CSc2nnc(-c3cc4ccccc4cc3O)n2Cc2ccco2)CC1	25µM	?	-	0	0	0
FC(F)(F)c1cc(-c2ccco2)nc(-n2nnc3ccccc32)n1	?	0	0	0	0	25µM
c1ccc(-c2ccc(N3CCCC4(CCNCC4)C3)cc2)cc1	?	-	-	0	0	0
COc1ccc(N2CCN(C(=O)CSc3ccccc3)CC2)cc1	0[11.4 µM]	-	-	0[9.17 µM]	0[7.66 µM]	0[11.4 µM]
Cc1ccc(S(=O)(=O)N2CCN(C(=O)COc3ccc(-c4nnco4)cc3)CC2)cc1	0	0	0	0	0	0
COc1ccc(-c2cc(C(=O)N/N=C\c3cc(OC)c(OC)c(OC)c3)[nH]n2)cc1	0	-	-	-	-	0
CN(Cc1ccco1)c1ncncc1-c1ccc2c(c1)OCO2	25µM	-	-	0	0	0
COc1ccc(C(=O)/C=C/Nc2cc(C)on2)c(OC)c1	0	0	3.8	0	0	0
COc1cccc(-c2nc(NC3CCNCC3)c3ccccc3n2)c1	?	-	-	0	0	0
N#Cc1nc(-c2ccco2)oc1N1CCN(C(c2ccccc2)c2ccccc2)CC1	3.98µM	0	0	0	0	0
O=C(CN1CCN(S(=O)(=O)c2ccc(Br)cc2)CC1)Nc1ccccc1F	?	-	-	-	-	32µM
COC(=O)[C@@]1(Cc2ccccc2)[C@H]2c3cc(C(=O)N(C)C)n(C[C@H](O)CO)c3C[C@H]2CN1C(=O)c1ccccc1	0	-	-	-	-	0
COc1ccccc1N1CCN(C(=O)CSc2nc(C)c(Cc3ccccc3)c(=O)[nH]2)CC1	?	0	0	0	0	25.1µM
CCCn1c(C)nc2c(NCCCN(CCO)CCO)nc(C)nc21	0	-	-	0	-	0
CC(=O)OCC(=O)[C@@]1(O)CCC2C3CCC4=CC(=O)C=CC4(C)C3C(O)C[C@]21C (some centres undefined)	-	-	-	-	0	-
CCOc1ccc(-n2c(-c3ccco3)n[nH]c2=S)cc1	-	0	9.4	-	0	0
C=C(C)CSc1nnc(-c2cccc(S(=O)(=O)N(C)C)c2)n1-c1cc(OC)ccc1OC	?	-	0	0	0	13µM
COC(=O)[C@@]1(Cc2ccccc2)[C@H]2c3cc(C(=O)N(C)C)n(Cc4ccc(O)c(OC)c4)c3C[C@H]2CN1C(=O)c1ccccc1	?	-	-	-	-	25µM
NC(N)=N[C@H](CCC(=O)O)C(=O)O	0	-	-	0	0	0
CCCC[C@@H]1C[C@H]1C(NC(=O)c1ccco1)c1ccccc1C(F)(F)F (some centres undefined)	?	-	-	-	-	32µM
Cn1c(=O)c2c(nc(C(=N)SCC(=O)O)n2C)n(C)c1=O	0[11.4 µM]	-	-	0[9.17 µM]	-	0[11.4 µM]
O=C1NC(c2cccs2)Nc2sc3c(c21)CCCC3 (centres undefined)	0	0	2.9	0	0	0
N#Cc1nc(-c2ccco2)oc1N1CCc2ccccc2C1	?	0	0	0	0	25.1µM
COc1ccc(C(=O)CSc2nnc(-c3cc4ccccc4cc3O)n2Cc2ccco2)cc1	?	0	0	0	0	?
SMILES	TSHR ag	GBA activity	PK Bst	Ub-GFP proteasome	USP2a inh	HEK293 cAMP cs
CCc1cccc(NC(=O)c2ccc(NS(=O)(=O)c3c(C)noc3C)cc2)c1	0	?	0	0	0	0
COCCn1c(=O)c(-c2ccc(OC)cc2)nc2cnc(N3CCN(C)CC3)nc21	0	-	-	0	0	0
CN(Cc1ccco1)c1ncnc2ccc(-c3ccc4c(c3)OCO4)cc12	?	-	-	0	0	16µM
CCCC[C@@H]1C[C@H]1C(NC(=O)c1ccco1)c1ccc(-c2ccccc2)cc1 (some centres undefined)	0	-	-	-	-	0
Clc1ccccc1-c1ccc2ncnc(NCCN3CCOCC3)c2c1	0	-	-	0	0	0
Cc1noc(C)c1CSc1nc2ccccc2c(=O)n1-c1ccc(F)cc1F	?	0	0	0	0	15.8µM
O=c1[nH]ncc2c3ccccc3n(Cc3ccc(F)cc3)c12	16µM	-	-	-	-	0
CC(=O)[C@H](CC(C)C)NC(=O)[C@@H](CC(C)C)NC(=O)[C@H](CC(C)C)NC(=O)OCc1ccccc1	?	-	-	0.794µM	-	25.1µM
C=CCn1c(=O)c(C(=O)NCCNCC)c(O)c2ccccc21	?	0	0	0	13µM	13µM
COc1ccc2c(c1)C1(Nc3ccccc3-c3nc4ccccc4n31)C(=O)N2 (centres undefined)	?	0	0	0	0	?
COc1ccc(Oc2cn[nH]c2-c2ccc(O)cc2O)cc1	?	0	0	0	0	2µM
CC(C)NC[C@@H](O)COc1ccccc1-n1cccc1	0	-	-	0	-	0
CCOc1cc(C2C(C(=O)OC(C)C)=C(C)N=C3SCCC(=O)N32)ccc1OC(C)=O (centres undefined)	0	14	0	0	0	0
NC1=NC2(CCN(Cc3ccccc3)CC2)n2c(nc3ccccc32)N1	0	3.7	6.9	0	0	0
O=C(O)c1cccc(Cl)c1Cl	?	-	-	-	-	0
O=c1c(-c2ccccc2)nc2cnc(N3CCOCC3)nc2n1Cc1ccc(F)cc1	0	-	-	0	0	0
COC(=O)CSc1nc2c(c(-c3ccc(C)o3)c1C#N)CCCC2	0	15	0	-	0	0
CC(=O)NCCNc1ncncc1-c1ccc(N(C)C)cc1	0	-	-	0	0	0
C=CCn1c(SCC(=O)NCC2CCCO2)nc2scc(-c3ccco3)c2c1=O (centres undefined)	0	0	0	0	0	0
CCN(CC)c1ccc(-c2nn3c(-c4n[nH]c5c4CCC5)nnc3s2)cc1	?	0	0	-	?	32µM
COc1cccc(-c2cc(C(F)(F)F)nc(NCc3ccco3)n2)c1	?	-	0	0	0	?
O=C(O)CCNc1ncnc2nc[nH]c12	0[11.4 µM]	-	-	0[9.17 µM]	-	0[11.4 µM]
CN(C)c1ccc(-c2nc3ccccc3n2C)cc1	0[11.4 µM]	?	1.1	0	0	0
O=C(CSc1nc2scc(-c3ccco3)c2c(=O)n1-c1ccccc1)NCC1CCCO1 (centres undefined)	32µM	0	0	0	0	0
COc1ccc(-n2c(=O)c(-c3cccs3)nc3cnc(Nc4cccc(OC)c4)nc32)cc1	?	-	-	?	0	?
NCCNC(=S)S	0[11.4 µM]	-	-	0[9.17 µM]	-	0[11.4 µM]
Cc1ccc(S(=O)(=O)N(C)Cc2ccc(-c3nnco3)cc2)cc1	?	0	0	0	0	25µM
